Rows were chosen to be rich in hits. Some 2.1% of all compounds tested hit in one or more screens of this group.
eIF4H FP inh: human eIF4H binding inhibitors, primary screen, translation initiation inhibitor project, biochemical, uHTS, fluorescence polarization | Eukaryotic translation initiation factor 4H (Homo sapiens), Q15056 | eIF4H fluorescence polarization binding assay | inhibition, % at 35 µM | 0.94% of 290,000 active;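 note: calls also rest on retests at 20 µM and on dose response follow-up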
NRP1-CendR mod: modulators of CendR peptide binding to NRP-1, primary screen, biochemical, fluorescence polarization, uHTS. FAM-RPARPAR peptide binding to NRP-1. inhibition, % at 25 µM. 0.85% of 360,000 active. AID 602438, 2012;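 active = inhibition or corrected inhibition above about 18%, plus a signal ratio from 0.5 to 1.5, limit read from the data, passing the limit was not always enough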
MLLE-PAM2 inh: inhibitors of PABP1 MLLE–PAM2 peptide binding, primary screen, biochemical, fluorescence polarization, FITC-PAM2, GST-MLLE; Polyadenylate-binding protein 1 (Homo sapiens), P11940; inhibition, % at 20 µM; 0.36% of 360,000 active; in the data active = inhibition above about 35%, passing the limit was not always enough;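 note: plate controls were DMSO wells with GST-MLLE for no effect and wells lacking GST-MLLE protein for full effect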
Target sequence (P11940 whole entry, looked up): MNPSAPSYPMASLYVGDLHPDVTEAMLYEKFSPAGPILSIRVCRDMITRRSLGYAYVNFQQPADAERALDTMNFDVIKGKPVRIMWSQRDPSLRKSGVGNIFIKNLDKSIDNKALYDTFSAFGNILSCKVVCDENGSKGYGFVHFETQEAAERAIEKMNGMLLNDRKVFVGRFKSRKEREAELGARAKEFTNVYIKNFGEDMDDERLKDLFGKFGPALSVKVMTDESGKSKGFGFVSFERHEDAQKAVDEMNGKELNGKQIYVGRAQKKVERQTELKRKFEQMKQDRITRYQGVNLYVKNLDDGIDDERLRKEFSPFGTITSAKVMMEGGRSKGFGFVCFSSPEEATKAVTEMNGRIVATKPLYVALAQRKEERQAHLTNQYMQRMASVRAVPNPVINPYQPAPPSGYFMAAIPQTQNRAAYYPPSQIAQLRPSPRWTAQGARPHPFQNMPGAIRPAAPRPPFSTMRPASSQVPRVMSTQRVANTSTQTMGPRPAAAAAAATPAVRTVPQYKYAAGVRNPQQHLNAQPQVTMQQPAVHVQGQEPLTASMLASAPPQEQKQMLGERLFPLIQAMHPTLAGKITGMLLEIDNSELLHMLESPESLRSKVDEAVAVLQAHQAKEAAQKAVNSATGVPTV
PABP polyA inh: PABP poly(A) RNA binding inhibitors, primary screen, biochemical, fluorescence polarization, uHTS; inhibition, % at 35 µM; Polyadenylate-binding protein 1 (Homo sapiens), P11940; 1% of 290,000 active;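 note: calls also rest on retests at 20 µM and on dose response follow-up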
The depositor's hits bear a star; . = no result shown. Unless noted, the rule behind the calls is not given here.

SMILES	eIF4H FP inh	NRP1-CendR mod	MLLE-PAM2 inh	PABP polyA inh
O=C(C[n+]1cccc2ccccc21)c1ccc([N+](=O)[O-])cc1	7.7	1.6	3.8	6.4
N#Cc1c(C#N)c(O)c2ccccc2c1O	12.6	2.8	29.2	22.5
Cc1cccc(C2=NNC(=O)C(c3ccc(Cl)cc3)C2)c1 (stereo not drawn)	54.1	24.6*	-1.7	5.0
CCCS(=O)(=O)NC(=O)C1(C)CCCN(C(=O)c2c(-c3ccccc3)noc2C)C1 (stereo not drawn)	.	2.7	-6.5	.
Cc1cc(N2CCOCC2)c2c(N)cc(C)c(C)c2n1	-3.9	22.4*	-1.3	1.7
O=c1[nH]c2cc3c(cc2cc1CN(Cc1nnnn1CC1CCCO1)C1CCCC1)OCO3 (stereo not drawn)	75.5	7.4	64.5*	64.8*
O=C(Nc1cc2cc([N+](=O)[O-])ccc2oc1=O)c1cccs1	-17.7	.	.	56.5*
O=C(O)c1cc(-c2ccco2)nc2cc3ccccc3cc12	100.3*	-132.4	-3.1	77.4*
CCN(CC)C(=O)CSC(=Nc1ccccc1F)NC#N	45.5*	-42.2	-29.9	55.8*
CCc1ccc(C2CC(=O)N3CN(c4ccccc4)CSC3=C2C#N)cc1 (stereo not drawn)	-0.1	-46.9	-40.2	48.0
COc1ccc(C(=O)/C=C2/C(=O)Nc3ccccc32)cc1OC	7.7	38.9*	-1.0	-10.5
O=S(=O)(NCCCSc1ccccc1)c1ccccc1F	-9.4	-1.0	43.3*	-2.1
NC(N)=NCCC[C@H](NC(=O)OCc1ccccc1)C(=O)O	-3.6	27.1*	-28.2	-6.5
O=S1(=O)CCOCCCN1Cc1ccc(Cl)cc1	-2.8	24.5*	-10.7	-6.8
COc1cc(NC(=O)C2(C)CCCN2C)cc(OC)c1OC (stereo not drawn)	.	-3.8	-12.8	.
N#CC1=C2SCN(c3ccc(F)cc3)CN2C(=O)CC1c1cccc(F)c1 (stereo not drawn)	43.1*	-43.3	-37.2	56.9
Cc1cc(C)c2c(=O)c(C#N)coc2c1	-8.2	-72.1	38.7*	-10.0
COc1ccc(OC)c2c1CCC2=O	2.3	29.7*	-8.1	-2.3
CC1(C)Cc2c(sc(NC(=O)c3ccco3)c2C#N)C(C)(C)N1	60.7*	.	.	98.8*
CC[n+]1c(C)sc2sc3ccccc3c21	15.2	.	.	55.4*
O=C(COC(=O)c1ccc(F)c(S(=O)(=O)N2CCOCC2)c1)Nc1ccc(Cl)cn1	.	-1.3	-7.4	.
COc1cccc(NC(=O)CCC(=O)Nc2cccc(OC)c2)c1	0.0	7.0	15.5	8.9
COC(C[C@H]1O[C@H]1[C@@H](O)[C@H](C)OCc1ccccc1)OC	-5.6	0.9	-14.4	-2.3
Cc1cccc(NC(=O)CSc2nc(N)cc(N)n2)c1	1.1	3.9	-8.4	2.1
O=C(CCCN1C(=O)/C(=C\c2ccco2)SC1=S)Nc1ccc2ccccc2c1	78.5*	-63.0	-11.4	1.4*
SMILES	eIF4H FP inh	NRP1-CendR mod	MLLE-PAM2 inh	PABP polyA inh
O=C1/C(=C/c2cccnc2)SC(=S)N1c1ccc(F)cc1	1.5	4.6	43.3*	-5.2
CCn1c(C)nc2cc(C(N)=O)ccc21	98.9*	2.3	-3.0	66.9*
Brc1cccc(OCCCNC2CCCC2)c1	-0.9	2.4	0.3	-1.8
CNc1ccc(Br)cc(C(=O)/C=C/c2ccc(OC)cc2)c1=O	31.9	-71.0	-22.7	0.7
O=C(CSc1ccccc1)N1CCCC(N2CCN(c3ccccc3)CC2)C1 (stereo not drawn)	-1.1	2.2	4.9	6.2
O=C(COc1cccc(Oc2ccccc2)c1)Nc1ccc(SC(F)F)cc1	7.1	-2.6	-14.4	-1.0
CC(=O)n1c2ccccc2c2c1c1ccccc1n2C	6.5	38.5*	66.3*	2.7
COc1cc(C(=O)N=c2sccn2C)c([N+](=O)[O-])cc1OC	-9.6	18.3	-47.9	2.8
COc1ccc2cc3[n+](cc2c1O)CCc1cc2c(cc1-3)OCO2	.	30.7*	.	.
Cc1ccnc(SC2CC(=O)N(c3ccc(C(C)C)cc3)C2=O)n1 (stereo not drawn)	15.5	-2.0	12.2	6.6
CCCCC[C@H](C)N1C[C@H](COCc2ccccc2)Oc2cc(N3CCC[C@@H]3COC)ccc2S1(=O)=O	.	10.3	.	.
C/C(=N/NC(=O)c1cc(O)c(O)c(O)c1)c1ccc([N+](=O)[O-])cc1	32.8	-8.6	13.0	5.8

High-throughput results (PubChem BioAssay)
